± gives the standard deviation.

For this experiment, the system named is OVCAR-3-derived ovarian cancer stem-like cells (spheroids). As to the kind of experiment: cell growth relative to untreated control; higher = more growth (less inhibition). The conditions noted are these: 2.29 µM; 96 h. In a few lines: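 After trypsin dissociation, OVCAR-3 spheroid-derived stem-like cells were placed in ultra-low attachment 96-well plates at 50,000 cells/mL in stem cell medium and preincubated for 24 h. Treatment at 2.29 uM followed for 96 h at 37°C, 5% CO2, with 4 replicate wells per compound. A 4 h TOX8 resazurin fluorescence read (ex 560/em 590 nm) gave viability, from which percent growth relative to untreated wells was derived after blank subtraction and Grubbs outlier removal.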
Regarding `COc1c(O[C@@H]2O[C@H](CO)[C@@H](O)[C@H](O)[C@H]2O)cc2c(c1OC)-c1ccc(OC)c(=O)cc1[C@@H](NC(C)=O)CC2`, the cell growth was determined as 119 ± 20%.

`COc1c2c(c(OC)c3c1c(=O)c1ccccc1n3C)OCO2` registered a cell growth of 97.8 ± 12%. In the case of `O=[n+]1c2c(n([O-])c3ccccc31)-c1cccc3cccc-2c13` it was 92 ± 21%; in that of `CN(C)c1cccc(F)c1C(=O)NC(=O)Nc1ccc(Cl)cc1`, 102 ± 28%.

Regarding `COC(=O)C1=CC(=O)C(C(=O)Nc2ccc(OC)cc2)C(c2ccccc2)O1` (centres undefined), the cell growth is 96.3 ± 45%. Regarding `OCc1ccc(-c2ccc(-c3ccc(CO)s3)o2)s1`, the cell growth came out at 92.2 ± 21%. Then `CCS(=O)(=O)Nc1ccc(Nc2c3ccccc3nc3ccccc23)c(OC)c1`, with 32.5 ± 9%. Then `COc1cc(O)c2c(c1)C(=O)c1cc3c(c(O)c1C2=O)C(OC1OC(C)C(O)C(O)C1OC)C(OC)C(C)(O)C3=O` (centres undefined), with 17.1 ± 7.5%; and `C=C1C(=O)OC2CC1C(OC(C)=O)C/C(C)=C/CC/C(C)=C\CCC2(C)O` (centres undefined), with 48.5 ± 5.5%; and `O=S(=O)(c1cccc(N=C=S)c1)c1cccc(N=C=S)c1`, with 111 ± 11%. In the case of `NCCCNCCCCNCCCN` it was 141 ± 34%. In turn, `CCOC(=O)Cc1cc(=O)oc2cc(O)ccc12` gave a cell growth of 80.4 ± 11%.

In turn, `COc1cc2c(c(OC)c1OC)-c1c(cc3c(c1OC)OCO3)CC(C)C(C)(O)C2OC(=O)c1ccccc1` (centres undefined) came in with a cell growth of 130 ± 29%. In the case of `COc1ccc(/C=C/c2cc(O)cc(O[C@@H]3O[C@H](CO)[C@@H](O)[C@H](O)[C@H]3O)c2)cc1O` it was 106 ± 26%; in that of `Cc1ccc(S(=O)(=O)c2ccc([N+](=O)[O-])o2)cc1`, 47.4 ± 31%; in that of `CC(C)c1ccc(O)c(=O)cc1`, 66.5 ± 20%.

For `Cc1cc(NC(=O)NC(=O)c2ccccc2NC(=O)CN)ccc1Oc1ncc(Br)cn1`, the cell growth stood at 49.8 ± 9%. For the compound `Cc1nc2c(o1)C(=O)c1ccccc1C2=Nc1ccccc1`, the cell growth was determined as 123 ± 56%.

As to `C1CN(c2nnc(N3CCC3)nn2)C1`, the cell growth was determined as 104 ± 18%. In the case of `COc1cc2c3c(c1OC)-c1cc4c(cc1CC3(C#N)N(C(=O)c1ccccc1)CC2)OCO4` (centres undefined) it was 93.1 ± 24%. In the case of `[O-][S+]1c2ccccc2N=C(c2cccc3ccccc23)CC1c1cccc2ccccc12` (centres undefined) it was 84.1 ± 16%; in that of `Cc1ccc(S(=O)(=O)SC/C=C/CSS(=O)(=O)c2ccc(C)cc2)cc1`, 113 ± 25%. Then `C=C1CC(Cn2cc(Br)c(=O)[nH]c2=O)(c2ccc(-c3ccccc3)cc2)OC1=O` (centres undefined), with 57.1 ± 20%. In turn, `O=C1Cc2c(-c3ccccc3)cc(-c3cccc(Cl)c3)nc2-c2ccccc2N1` had a cell growth of 99.6 ± 21%. `COc1ccc(C2=Nc3ccccc3SC(C)C2)cc1` (centres undefined) came in with a cell growth of 91.1 ± 17%.

Take `C=C(C)[C@@H]1CC[C@]2(CO)CC[C@]3(C)[C@H](CC[C@@H]4[C@@]5(C)CC[C@H](O)C(C)(C)[C@@H]5CC[C@]43C)[C@@H]12`: the cell growth turned out to be 90 ± 24%. Then `CN(C)c1ccc(/C=C/C(=O)c2ccccc2)cc1Br`, with 114 ± 9.2%; and `COc1ccc2oc(-c3ccncc3)cc(=O)c2c1`, with 122 ± 9.1%. In the case of `COc1cc2c(c(O)c1OC)-c1c(cc(OC)c(OC)c1OC)C[C@@H](C)[C@@H](C)C2` it was 82 ± 20%.

The compound `O=[N+]([O-])c1ccc(N=Nc2c(O)[nH]c3ccccc23)c([N+](=O)[O-])c1` showed a cell growth of 132 ± 29%. On to `C/C(=N\NC(=S)N1CCC1)c1ccccn1`, for which the cell growth was determined as 20.6 ± 4%. In the case of `CC1=C2C(=CO[C@H](C)[C@H]2C)C(=O)C(C(=O)O)=C1O` it was 112 ± 18%; in that of `O=Cc1cc([N+](=O)[O-])no1`, 115 ± 26%; in that of `O=C(CC1(O)C(=O)Nc2c(Cl)ccc(Cl)c21)c1ccc(Cl)cc1` (centres undefined), 142 ± 53%. In the case of `Cc1cc(Cl)ccc1N1C(=O)C(=O)C(c2nc3ccccc3o2)C(=O)C1=O` it was 134 ± 53%. The compound `C/C(=N\NC(=S)N(C)C)c1ccccn1.[Cu][Br]` displayed a cell growth of 11.1 ± 5.9%. In the case of `COc1ccc(/C=C2\CCc3ccccc3C2=O)cc1OC` it was 95.7 ± 11%; in that of `O=C1c2ccccc2C(=O)c2sc(Nc3ccc(Cl)c(Cl)c3)nc21`, 9.6 ± 7%. Then `Cc1cc(C)c(NC(=O)/C=C/c2ccccc2)c(C)c1`, with 89.7 ± 13%.

(Values after the supplement of paper PMC3484114.)
